For some of these results: Results with a measured potency or affinity are listed apart.

Holding throughout (parameters): scale not given: direction of the effect not stated beside the values
For assay [1], the target named is Protein translocase subunit SecA (Escherichia coli (strain K12)) (UniProt P10408). Briefly: Assay to Identify E. coli SecA ATPase Inhibitors. Type of assay: functional. The settings on record: 30 µM.
Assay [2] has as its target T1, Ubiquitin-activating enzyme e1, putative (Leishmania donovani (strain BPK282A1)) (UniProt E9BSI1).
T1 sequence (whole entry): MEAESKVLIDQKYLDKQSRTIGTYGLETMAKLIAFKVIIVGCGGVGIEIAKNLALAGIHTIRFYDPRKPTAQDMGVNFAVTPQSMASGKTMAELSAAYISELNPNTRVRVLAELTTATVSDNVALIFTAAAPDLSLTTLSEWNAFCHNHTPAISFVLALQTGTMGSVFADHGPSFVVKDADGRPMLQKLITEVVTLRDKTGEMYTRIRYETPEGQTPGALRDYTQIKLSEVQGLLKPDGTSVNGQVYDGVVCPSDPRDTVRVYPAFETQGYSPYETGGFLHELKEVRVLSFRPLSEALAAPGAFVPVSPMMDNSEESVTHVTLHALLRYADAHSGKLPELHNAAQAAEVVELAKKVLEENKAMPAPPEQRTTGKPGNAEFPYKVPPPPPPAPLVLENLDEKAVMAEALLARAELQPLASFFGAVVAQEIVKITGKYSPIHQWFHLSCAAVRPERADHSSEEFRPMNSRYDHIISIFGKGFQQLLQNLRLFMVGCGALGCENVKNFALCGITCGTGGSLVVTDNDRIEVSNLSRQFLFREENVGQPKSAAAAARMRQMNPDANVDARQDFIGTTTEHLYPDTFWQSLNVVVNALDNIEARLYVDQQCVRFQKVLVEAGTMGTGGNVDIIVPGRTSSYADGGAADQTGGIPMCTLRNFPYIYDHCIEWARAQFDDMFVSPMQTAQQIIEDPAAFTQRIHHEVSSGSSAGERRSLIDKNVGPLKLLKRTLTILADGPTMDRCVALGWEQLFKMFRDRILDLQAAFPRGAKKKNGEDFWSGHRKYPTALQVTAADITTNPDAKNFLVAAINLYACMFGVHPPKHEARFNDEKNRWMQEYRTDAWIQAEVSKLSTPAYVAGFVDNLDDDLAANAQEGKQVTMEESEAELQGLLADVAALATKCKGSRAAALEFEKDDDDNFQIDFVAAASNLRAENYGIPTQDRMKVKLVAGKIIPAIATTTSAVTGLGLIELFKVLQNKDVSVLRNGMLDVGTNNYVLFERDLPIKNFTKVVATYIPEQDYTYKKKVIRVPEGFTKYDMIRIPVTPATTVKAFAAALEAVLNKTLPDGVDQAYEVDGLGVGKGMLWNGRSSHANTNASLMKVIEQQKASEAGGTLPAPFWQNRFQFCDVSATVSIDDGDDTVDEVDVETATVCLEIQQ
Briefly: Leishmania donovani Ubiquitin Activating Enzyme (LdE1). Type of assay: functional. To be noted: 30 µM.

For assay [3], the target named is AMP-activated protein kinase, AMPK (Homo sapiens) (UniProt P54646+O43741+P54619+Q9UGJ0+Q9Y478+Q13131+Q9UGI9). Put plainly: AMP-dependent Kinase enzyme assay. An in vitro enzyme assay that detects ADP turnover that is directly proportional to AMPK activity. This uses naive AMPK that is activated during the assay with MK-8722. Type of assay: functional. The settings on record: 30 µM.

For assay [4], the target named is Sialic acid-binding Ig-like lectin 9 (Homo sapiens) (UniProt Q9Y336). Put plainly: Hs-Siglec9 ALPHAscreen SOP 20170721. The settings on record: 10 µM. (In general: In Alpha technology, singlet oxygen from a donor bead excites a nearby acceptor bead.)
The next assay has as its system Trypanosoma cruzi. Briefly: Trypanosoma cruzi phosphomannomutase and mannose-1-phosphate guanylyltransferase assay. Type of assay: functional. To be noted: 10 µM.
The target of assay [5] is T2, Arginase-2, mitochondrial (Homo sapiens) (UniProt P78540).
T2 sequence (whole entry): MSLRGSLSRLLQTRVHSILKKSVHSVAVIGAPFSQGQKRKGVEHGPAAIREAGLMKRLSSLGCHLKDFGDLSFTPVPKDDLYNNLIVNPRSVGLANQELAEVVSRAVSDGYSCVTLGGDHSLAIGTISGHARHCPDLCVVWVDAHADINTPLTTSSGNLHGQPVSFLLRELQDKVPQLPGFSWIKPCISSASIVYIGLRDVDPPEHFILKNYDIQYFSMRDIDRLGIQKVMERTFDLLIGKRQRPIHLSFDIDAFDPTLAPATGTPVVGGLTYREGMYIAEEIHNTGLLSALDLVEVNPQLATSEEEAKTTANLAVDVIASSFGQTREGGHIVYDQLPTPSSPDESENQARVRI
Put plainly: in vitro enzyme assay to detect the production of urea directly proportional to the activity of Arginase II. Further: in the data most compounds retested in dose-response had high values. Type of assay: functional. The settings on record: 33.3 µM.

In assay [6] the target is T3, Proteasome subunit beta (Trypanosoma cruzi) (UniProt O96673).
T3 sequence (whole entry): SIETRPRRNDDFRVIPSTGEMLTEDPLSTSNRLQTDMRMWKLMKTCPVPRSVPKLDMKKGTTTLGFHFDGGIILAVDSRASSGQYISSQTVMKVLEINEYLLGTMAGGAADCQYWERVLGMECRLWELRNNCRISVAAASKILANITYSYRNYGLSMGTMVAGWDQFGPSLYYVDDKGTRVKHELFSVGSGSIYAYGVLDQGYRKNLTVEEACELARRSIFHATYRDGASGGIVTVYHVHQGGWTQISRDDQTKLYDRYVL
Put plainly: Trypanosoma cruzi proteasome chymotrypsin-like activity (TcProtChymo) assay. Further: in the data most compounds retested in dose-response had high values. Type of assay: functional. To be noted: 9.37 µM.

The next assay is filed under the species Homo sapiens. Put plainly: To identify inhibition of the IFN signalling (Jak-Stat) pathway via expression of an eGFP reporter gene under the control of an IFN-stimulated response element (ISRE) containing MxA promoter. Type of assay: functional. The settings on record: 30 µM. Background: A reporter such as luciferase makes a cellular process visible.
Assay [7] concerns the target T4, Tyrosyl-tRNA synthetase, putative (Trypanosoma cruzi (strain CL Brener)) (UniProt Q4DSP6).
T4 sequence (whole entry): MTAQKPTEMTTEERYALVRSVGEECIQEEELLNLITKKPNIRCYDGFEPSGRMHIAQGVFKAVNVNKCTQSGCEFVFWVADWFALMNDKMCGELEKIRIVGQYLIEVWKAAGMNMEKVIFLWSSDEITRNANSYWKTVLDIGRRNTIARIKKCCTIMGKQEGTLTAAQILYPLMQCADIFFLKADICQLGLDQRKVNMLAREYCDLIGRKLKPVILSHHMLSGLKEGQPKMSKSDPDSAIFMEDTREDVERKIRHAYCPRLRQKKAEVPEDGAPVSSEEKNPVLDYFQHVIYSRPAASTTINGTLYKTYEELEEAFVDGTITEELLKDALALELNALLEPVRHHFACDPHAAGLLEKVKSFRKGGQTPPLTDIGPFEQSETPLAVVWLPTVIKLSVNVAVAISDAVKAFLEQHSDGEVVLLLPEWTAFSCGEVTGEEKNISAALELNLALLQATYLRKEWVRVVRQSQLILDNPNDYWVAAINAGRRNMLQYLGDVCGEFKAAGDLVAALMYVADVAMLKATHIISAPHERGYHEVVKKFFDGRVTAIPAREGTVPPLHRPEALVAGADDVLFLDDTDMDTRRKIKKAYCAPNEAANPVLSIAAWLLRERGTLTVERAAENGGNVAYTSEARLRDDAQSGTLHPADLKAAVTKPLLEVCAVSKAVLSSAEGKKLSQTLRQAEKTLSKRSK
Put plainly: Trypanosoma cruzi tyrosyl tRNA synthetase (TcYRS) _High Tyrosine SOP. Further: in the data most compounds retested in dose-response had high values. Type of assay: functional. To be noted: 30 µM.

Assay [8] addresses T4, Tyrosyl-tRNA synthetase, putative (Trypanosoma cruzi (strain CL Brener)). Put plainly: Trypanosoma cruzi tyrosyl tRNA synthetase (TcYRS) SOP. Type of assay: functional. The settings on record: 30 µM.
The target of assay [9] is Chromo domain-containing protein 1 (Saccharomyces cerevisiae (strain ATCC 204508 / S288c) (Baker's yeast)) (UniProt P32657). Briefly: ScCHD-1 Enzyme Inhibition Assay. Further: in the data most compounds retested in dose-response had high values. Type of assay: functional. The settings on record: 30 µM.
Sequence of Chromo domain-containing protein 1 (Saccharomyces cerevisiae (strain ATCC 204508 / S288c) (Baker's yeast)) (P32657 whole entry, the tested form may be a part): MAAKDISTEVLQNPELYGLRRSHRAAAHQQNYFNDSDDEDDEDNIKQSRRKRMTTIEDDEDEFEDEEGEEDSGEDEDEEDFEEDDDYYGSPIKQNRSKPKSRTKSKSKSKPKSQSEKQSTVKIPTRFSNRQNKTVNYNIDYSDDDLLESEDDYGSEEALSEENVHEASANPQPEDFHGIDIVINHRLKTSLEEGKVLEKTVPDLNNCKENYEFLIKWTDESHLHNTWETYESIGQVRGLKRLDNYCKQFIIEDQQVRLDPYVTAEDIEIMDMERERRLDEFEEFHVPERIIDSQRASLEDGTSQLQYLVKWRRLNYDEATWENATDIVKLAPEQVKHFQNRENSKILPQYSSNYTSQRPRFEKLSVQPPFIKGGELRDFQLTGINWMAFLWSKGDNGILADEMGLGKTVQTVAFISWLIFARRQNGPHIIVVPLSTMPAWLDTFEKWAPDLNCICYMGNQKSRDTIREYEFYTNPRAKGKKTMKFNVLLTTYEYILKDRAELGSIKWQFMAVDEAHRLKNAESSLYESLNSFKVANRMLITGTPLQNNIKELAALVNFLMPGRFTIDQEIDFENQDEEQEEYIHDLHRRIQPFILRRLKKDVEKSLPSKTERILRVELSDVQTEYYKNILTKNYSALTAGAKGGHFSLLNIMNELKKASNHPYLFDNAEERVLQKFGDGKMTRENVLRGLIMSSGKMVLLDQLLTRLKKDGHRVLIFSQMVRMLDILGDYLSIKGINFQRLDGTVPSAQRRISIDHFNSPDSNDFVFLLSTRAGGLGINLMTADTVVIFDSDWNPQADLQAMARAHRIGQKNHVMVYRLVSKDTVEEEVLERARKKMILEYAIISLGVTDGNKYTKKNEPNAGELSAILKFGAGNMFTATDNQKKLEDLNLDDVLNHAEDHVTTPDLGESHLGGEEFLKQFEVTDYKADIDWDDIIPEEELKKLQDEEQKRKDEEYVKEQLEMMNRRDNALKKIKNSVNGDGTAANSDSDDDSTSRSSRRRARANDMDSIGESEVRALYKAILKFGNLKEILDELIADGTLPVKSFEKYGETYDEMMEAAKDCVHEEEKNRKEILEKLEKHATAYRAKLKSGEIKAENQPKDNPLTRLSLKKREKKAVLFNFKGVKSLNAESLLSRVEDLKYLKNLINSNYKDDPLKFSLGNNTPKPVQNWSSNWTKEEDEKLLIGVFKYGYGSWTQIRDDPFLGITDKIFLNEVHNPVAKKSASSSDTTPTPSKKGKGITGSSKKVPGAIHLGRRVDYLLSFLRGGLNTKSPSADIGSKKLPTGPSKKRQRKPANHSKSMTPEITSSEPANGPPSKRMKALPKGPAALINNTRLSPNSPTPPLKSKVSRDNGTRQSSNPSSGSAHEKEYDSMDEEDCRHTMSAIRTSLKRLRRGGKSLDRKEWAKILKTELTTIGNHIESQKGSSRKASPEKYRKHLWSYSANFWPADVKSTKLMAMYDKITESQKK

Sequence of Protein translocase subunit SecA (Escherichia coli (strain K12)) (P10408 whole entry): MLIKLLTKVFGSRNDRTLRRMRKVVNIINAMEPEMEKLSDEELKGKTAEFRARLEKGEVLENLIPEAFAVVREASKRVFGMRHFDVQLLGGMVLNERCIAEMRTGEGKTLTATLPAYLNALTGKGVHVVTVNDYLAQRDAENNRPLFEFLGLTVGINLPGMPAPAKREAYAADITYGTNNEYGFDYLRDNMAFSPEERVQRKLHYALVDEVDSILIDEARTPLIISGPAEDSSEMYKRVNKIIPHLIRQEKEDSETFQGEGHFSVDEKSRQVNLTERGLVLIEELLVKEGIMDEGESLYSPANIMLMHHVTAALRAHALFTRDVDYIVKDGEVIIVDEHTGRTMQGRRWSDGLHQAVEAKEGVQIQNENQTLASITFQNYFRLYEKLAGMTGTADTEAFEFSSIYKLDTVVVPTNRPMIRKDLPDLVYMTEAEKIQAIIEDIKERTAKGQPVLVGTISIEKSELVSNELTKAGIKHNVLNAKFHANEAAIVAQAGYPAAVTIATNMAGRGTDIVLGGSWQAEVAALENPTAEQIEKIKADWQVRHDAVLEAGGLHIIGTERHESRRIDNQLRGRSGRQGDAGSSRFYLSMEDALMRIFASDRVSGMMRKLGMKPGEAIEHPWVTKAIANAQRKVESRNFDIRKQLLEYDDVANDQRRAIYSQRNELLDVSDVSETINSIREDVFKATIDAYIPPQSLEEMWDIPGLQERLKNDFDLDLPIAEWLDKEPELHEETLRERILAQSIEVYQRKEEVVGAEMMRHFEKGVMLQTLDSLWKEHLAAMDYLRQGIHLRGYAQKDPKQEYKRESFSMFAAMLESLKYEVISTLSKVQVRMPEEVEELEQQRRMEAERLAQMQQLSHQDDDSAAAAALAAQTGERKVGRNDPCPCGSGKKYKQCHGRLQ
Sequence of Sialic acid-binding Ig-like lectin 9 (Homo sapiens) (Q9Y336 whole entry): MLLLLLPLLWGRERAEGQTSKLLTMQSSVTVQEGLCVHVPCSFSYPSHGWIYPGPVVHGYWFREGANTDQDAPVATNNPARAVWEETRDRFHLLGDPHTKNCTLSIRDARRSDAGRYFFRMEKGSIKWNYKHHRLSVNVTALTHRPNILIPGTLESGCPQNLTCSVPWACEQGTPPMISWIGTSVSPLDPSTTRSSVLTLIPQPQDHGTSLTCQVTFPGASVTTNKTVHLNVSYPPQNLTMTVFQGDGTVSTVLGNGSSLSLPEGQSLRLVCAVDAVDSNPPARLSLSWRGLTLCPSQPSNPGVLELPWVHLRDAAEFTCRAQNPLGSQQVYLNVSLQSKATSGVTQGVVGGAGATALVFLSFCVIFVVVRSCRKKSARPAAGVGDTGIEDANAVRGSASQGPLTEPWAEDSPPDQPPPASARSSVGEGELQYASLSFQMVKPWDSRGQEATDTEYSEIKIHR

With `CCc1nnc2n1CCN(Cc1csc(-c3ccsc3)n1)C2`, the Percent Effect in [1] is -1.79%; in assay [2], -6.94%; in assay [3] it was 1.22%; in assay [4], -3.25%; in the assay on Trypanosoma cruzi, 0.68%; in assay [5], 0.883%. The Percent Effect was 13.5% in assay [6]; -14.4% in the assay listed under Homo sapiens; 4.21% in assay [7]; 2.56% in assay [8]; -0.47% in [9].
As to `O=C1OC2(CCNCC2)CN1CC(=O)N1CCCC1c1ccco1` (stereo unspecified), the Percent Effect in assay [1] is -3.11%; in [2], 5.41%; in assay [3] it was 1.69%; in [4], 4.82%; in the assay with Trypanosoma cruzi, 0.386%; in assay [5] it was 2.86%. The Percent Effect is 19.8% in [6]; -0.46% in the assay listed under Homo sapiens; 5.82% in assay [7]; 19.5% in [8]; -4.16% in assay [9].
As to `CCn1ncc2c1CCCC2NCc1ccc(OC)c(C)c1` (stereo unspecified), the Percent Effect in assay [1] was -7.95%; in [2], 12.7%; in assay [3], -10.6%; in assay [4], 11.1%; in the assay on Trypanosoma cruzi it was 7.08%; in [5], -3.42%. The Percent Effect in [6] was 1.23%; in the assay filed under Homo sapiens, 0.115%; in assay [7], 4.43%; in assay [8] it was 16.5%; in assay [9], -6.17%.
On to `COc1ccc(-c2noc(CN3CCc4cncnc4C3)n2)cc1`, for which the Percent Effect was -3.37% in assay [1]; -15.8% in [2]; -14.9% in [3]; 2.94% in assay [4]; 7.52% with Trypanosoma cruzi; 0% in assay [5]. Moreover, the Percent Effect was 18.6% in [6]; 8.69% in the assay filed under Homo sapiens; 8.33% in assay [7]; 9.76% in [8]; 25% in [9].
For the molecule `Cc1nc(C)n(CC2CCCN(Cc3nnc(-c4ccco4)o3)C2)n1` (stereo unspecified), the Percent Effect in assay [1] is -3.02%; in assay [2] it was 0%; in [3], 11.3%; in [4], -2.45%; in the assay on Trypanosoma cruzi, 3.02%; in assay [5], 3.55%. For the same molecule, the Percent Effect was 3.74% in [6]; 4.98% in the assay listed under Homo sapiens; 5.32% in assay [7]; 5.2% in [8]; -1.67% in assay [9].
Turning to `CN(C)CCNC(=O)c1cc(-c2cnc(N3CCCC3)nc2)cn1C`, the Percent Effect was -6.55% in assay [1]; 5.33% in [2]; 9.86% in assay [3]; -3.71% in assay [4]; -0.197% with Trypanosoma cruzi; -1.17% in [5]. The Percent Effect in [6] is 0.0881%; in the assay filed under Homo sapiens it was 45.6%; in assay [7] it was 0%; in assay [8], -6.41%; in assay [9], -10.7%.
Regarding `CCN(CC)Cc1ccc(C(=O)N2CCN(CC(C)O)CC2)cc1` (stereo unspecified), the Percent Effect in [1] was -4.12%; in assay [2], 0%; in assay [3] it was -3.46%; in assay [4] it was 8.13%; in the assay on Trypanosoma cruzi, -0.472%; in assay [5], -2.81%. Besides, the Percent Effect in assay [6] was -4.5%; in the assay listed under Homo sapiens, -2.61%; in assay [7] it was 4.43%; in assay [8], 1.24%; in assay [9], 0.847%.
Consider `CCn1nc(C)c2nnn(CC(=O)Nc3cccc(Cl)c3)c(=O)c21`, for which the Percent Effect was -4.67% in assay [1]; -6.67% in [2]; 1.25% in [3]; 3.3% in assay [4]; 4.13% with Trypanosoma cruzi; -5.11% in [5]. For the same molecule, the Percent Effect was 12.9% in [6]; -22.7% in the assay filed under Homo sapiens; 6.35% in [7]; 7.69% in [8]; -7% in [9].
On to `Cc1nc(C)n(C2CCCN(C(=O)c3csnn3)C2)n1` (stereo unspecified), for which the Percent Effect in assay [1] is -2.6%; in assay [2] it was 21.6%; in [3], -13%; in assay [4], -1.58%; in the assay on Trypanosoma cruzi, -2.92%; in assay [5] it was -7.21%. The Percent Effect is 16.2% in assay [6]; 15.5% in the assay filed under Homo sapiens; 4.43% in assay [7]; 18.5% in assay [8]; -4.56% in [9].
As for `COC(=O)CNC(=O)CSCc1nc(O)c2c(C)c(C)sc2n1`, the Percent Effect was -1.31% in [1]; -6.67% in assay [2]; 14.7% in assay [3]; 4.89% in assay [4]; -3.93% in the assay with Trypanosoma cruzi; 3.7% in assay [5]. In addition, the Percent Effect in assay [6] is 9.8%; in the assay filed under Homo sapiens, -3.69%; in assay [7], 3.17%; in assay [8], 0%; in [9], -4.91%.
As to `CCOc1ccc(NC(=O)c2cnc(N3CCCC3)nc2C)cc1`, the Percent Effect in assay [1] was -4.12%; in [2], 5.2%; in assay [3] it was -3.01%; in assay [4] it was -0.674%; in the assay with Trypanosoma cruzi, 1.48%; in assay [5], 3.23%. For the same molecule, the Percent Effect in [6] is 5.22%; in the assay listed under Homo sapiens it was 11.8%; in assay [7], 4.23%; in [8] it was 16.7%; in assay [9] it was -8.66%.

Source of the values: ChEMBL document CHEMBL3988442, “University of Dundee, Small-Polar-MMV Screening Library” (2021).
